PubChem BioAssay
For part of these data: Entries with a potency or affinity are not part of this list. Activity calls are given as the source filed them. Unless noted, no rule for the calls is given here.

Tests used:
[1] = antimalarial activity against Dd2 strain (AID 2302;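 active = growth inhibition above 50% at the single 2 µM test dose, taken to imply half-maximal potency below 2 µM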;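 also: 0% = DMSO untreated growth and 100% = chloroquine plus artemisinin killed control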); settings: P. falciparum Dd2 in RBCs, LDH growth readout, 72 h; at 2 µM; stronger effect = higher value
[2] = HepG2 cytotoxicity, primary screen, cytotoxicity control for P. falciparum antimalarial project, cell-based, ATP luminescence (AID 2303;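 active = inhibition above 50%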;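 also: 0% = DMSO wells and 100% = digitonin-killed cells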); settings: HepG2 viability, 24-48 h, at 10 µM, stronger effect = higher value
[3] = biological target: L-lactate dehydrogenase (Plasmodium falciparum (isolate CDC / Honduras)) (UniProt Q27743); test: PfLDH activity inhibition – cell lysate, 3D7 strain, counter-screen for P. falciparum growth inhibition project (AID 2304);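 also: 0% = vehicle and 100% = reference inhibitor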; settings: P. falciparum 3D7 crude extract, LDH APAD/NBT absorbance; at 2 µM; stronger effect = higher value
[4] = inhibition of 3D7 malaria parasite growth – strain 3D7 (AID 2306);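 also: 0% = DMSO wells and 100% = chloroquine plus artemisinin control wells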; settings: P. falciparum 3D7 erythrocytic growth, LDH absorbance, 72 h; at 2 µM; stronger effect = higher value
[5] = biological target: Calcium-dependent protein kinase 1 (Plasmodium falciparum (isolate 3D7)) (UniProt P62344); test: PfCDPK1 kinase inhibitors, biochemical, TCAMS library (AID 1159585; cut-off not given, nearly all actives have IC50 up to about 0.98 µM;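 also: inhibitors leave more ATP so luminescence rises with inhibition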); settings: recombinant PfCDPK1, Kinase-Glo ATP depletion luminescence
[6] = biological target: Plasmodium falciparum protein kinase 6 (PK6, PF3D7_1337100) (UniProt Q8IDW1); test: PfPK6 kinase inhibitors, biochemical, TCAMS library (AID 1159586); settings: recombinant PfPK6, Kinase-Glo ATP depletion luminescence
[7] = biological target: Protein kinase 7 (PK7), Plasmodium falciparum 3D7 (PF3D7_0213400) (UniProt Q7YTF7); test: inhibition of Plasmodium PK7 catalytic activity – biochemical, TCAMS antimalarial set, Kinase-Glo luminescence (AID 1159587); settings: recombinant PfPK7, Kinase-Glo ATP depletion luminescence
[8] = biological target: Calcium-dependent protein kinase 4 (Plasmodium falciparum (isolate 3D7)) (UniProt Q8IBS5); test: PfCDPK4 kinase inhibitors, biochemical, TCAMS library (AID 1159588; cut-off not given, nearly all actives have IC50 up to about 0.91 µM); settings: recombinant PfCDPK4, Kinase-Glo ATP depletion luminescence
Sequence of Calcium-dependent protein kinase 4 (Plasmodium falciparum (isolate 3D7)) (Q8IBS5 whole entry, looked up): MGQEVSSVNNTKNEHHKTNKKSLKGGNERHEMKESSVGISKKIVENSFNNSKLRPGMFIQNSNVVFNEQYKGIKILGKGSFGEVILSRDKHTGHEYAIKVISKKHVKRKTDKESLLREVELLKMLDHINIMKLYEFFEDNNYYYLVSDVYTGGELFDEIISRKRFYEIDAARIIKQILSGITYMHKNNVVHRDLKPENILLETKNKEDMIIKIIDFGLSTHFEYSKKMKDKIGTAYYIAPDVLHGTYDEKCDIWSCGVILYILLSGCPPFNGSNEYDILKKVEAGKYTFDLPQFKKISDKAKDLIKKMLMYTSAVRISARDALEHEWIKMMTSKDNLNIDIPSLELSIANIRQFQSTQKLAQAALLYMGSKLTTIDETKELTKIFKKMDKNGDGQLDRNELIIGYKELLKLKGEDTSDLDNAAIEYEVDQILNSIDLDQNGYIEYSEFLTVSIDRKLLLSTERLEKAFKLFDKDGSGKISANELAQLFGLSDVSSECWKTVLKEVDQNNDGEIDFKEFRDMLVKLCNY

Sequence of Plasmodium falciparum protein kinase 6 (PK6, PF3D7_1337100) (Q8IDW1 1-305): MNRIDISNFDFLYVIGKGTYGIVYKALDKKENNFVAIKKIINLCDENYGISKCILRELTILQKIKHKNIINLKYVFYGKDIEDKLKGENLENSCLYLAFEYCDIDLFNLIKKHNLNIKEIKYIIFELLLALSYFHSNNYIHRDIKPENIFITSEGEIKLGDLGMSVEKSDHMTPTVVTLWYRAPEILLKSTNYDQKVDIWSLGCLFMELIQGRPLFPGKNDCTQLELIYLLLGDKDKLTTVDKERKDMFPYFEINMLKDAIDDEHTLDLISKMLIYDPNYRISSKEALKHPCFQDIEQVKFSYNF
Sequence of Calcium-dependent protein kinase 1 (Plasmodium falciparum (isolate 3D7)) (P62344 whole entry, looked up): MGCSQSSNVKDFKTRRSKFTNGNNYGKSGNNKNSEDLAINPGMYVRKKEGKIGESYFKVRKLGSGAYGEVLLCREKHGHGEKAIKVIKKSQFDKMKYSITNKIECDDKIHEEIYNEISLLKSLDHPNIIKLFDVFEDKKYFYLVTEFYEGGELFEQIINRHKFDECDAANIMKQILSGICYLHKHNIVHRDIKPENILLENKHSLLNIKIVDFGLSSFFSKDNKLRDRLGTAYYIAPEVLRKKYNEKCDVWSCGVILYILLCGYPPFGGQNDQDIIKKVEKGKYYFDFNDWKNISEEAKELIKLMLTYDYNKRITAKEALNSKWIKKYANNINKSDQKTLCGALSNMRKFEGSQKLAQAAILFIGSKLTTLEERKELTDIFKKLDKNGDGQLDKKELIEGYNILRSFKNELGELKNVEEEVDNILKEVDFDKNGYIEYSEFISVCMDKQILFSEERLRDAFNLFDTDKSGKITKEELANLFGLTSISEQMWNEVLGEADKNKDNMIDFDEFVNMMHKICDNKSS
Sequence of Protein kinase 7 (PK7), Plasmodium falciparum 3D7 (PF3D7_0213400) (Q7YTF7 1-343): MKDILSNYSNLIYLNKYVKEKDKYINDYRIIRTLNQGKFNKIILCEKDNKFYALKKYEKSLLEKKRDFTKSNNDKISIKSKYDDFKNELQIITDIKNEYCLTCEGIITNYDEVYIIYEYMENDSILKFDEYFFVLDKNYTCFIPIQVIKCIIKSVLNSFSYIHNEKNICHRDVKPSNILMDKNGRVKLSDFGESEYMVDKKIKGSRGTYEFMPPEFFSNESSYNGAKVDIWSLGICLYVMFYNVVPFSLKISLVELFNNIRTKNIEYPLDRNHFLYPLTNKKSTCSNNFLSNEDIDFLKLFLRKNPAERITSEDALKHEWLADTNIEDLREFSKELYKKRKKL
Sequence of L-lactate dehydrogenase (Plasmodium falciparum (isolate CDC / Honduras)) (Q27743 whole entry, looked up): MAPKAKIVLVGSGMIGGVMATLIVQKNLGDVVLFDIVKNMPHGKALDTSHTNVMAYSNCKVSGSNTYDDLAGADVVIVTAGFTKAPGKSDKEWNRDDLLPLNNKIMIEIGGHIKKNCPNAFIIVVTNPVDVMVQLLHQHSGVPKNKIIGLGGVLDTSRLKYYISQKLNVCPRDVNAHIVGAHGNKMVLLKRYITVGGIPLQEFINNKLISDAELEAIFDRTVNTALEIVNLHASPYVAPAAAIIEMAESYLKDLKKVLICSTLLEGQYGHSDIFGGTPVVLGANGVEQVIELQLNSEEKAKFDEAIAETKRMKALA

O=C(c1ccco1)c1cn(CCOc2ccccc2)c2ccccc12
inactive: growth inhibition [1] 10% | inhibition [2] 5% | inhibition [3] -4% | outcome [5] | outcome [6] | outcome [7] | outcome [8]
active: growth inhibition [4] 98%

COc1cc2nc(NCCCOC(C)C)n3nc(-c4ccccc4)nc3c2cc1OC
active: growth inhibition [1] 97% | growth inhibition [4] 94%
inactive: inhibition [2] -3% | inhibition [3] -1% | outcome [5] | outcome [6] | outcome [7] | outcome [8]

CCN(CC)c1ccc(-c2nc3ncc(Cl)cc3[nH]2)cc1
inactive: inhibition [2] 16% | inhibition [3] -5% | outcome [5] | outcome [6] | outcome [7] | outcome [8]
active: growth inhibition [1] 85% | growth inhibition [4] 85%

Cn1cncc1C(=O)Nc1cccc(-c2csc(-c3nc4ccccc4[nH]3)c2)c1
inactive: inhibition [2] 15% | inhibition [3] -3% | outcome [5] | outcome [6] | outcome [7] | outcome [8]
active: growth inhibition [1] 64% | growth inhibition [4] 102%

Cc1cc(-c2ccc(Cl)cc2)c2c(N)c(C(=O)Nc3ccc(F)cc3)sc2n1
inactive: inhibition [2] 12% | inhibition [3] 0% | outcome [5] | outcome [6] | outcome [7] | outcome [8]
active: growth inhibition [1] 87% | growth inhibition [4] 97%

C=CCc1c(C(=O)NCC23CC4CC(CC(C4)C2)C3)[nH]c2ccccc2c1=O
active: growth inhibition [1] 79% | growth inhibition [4] 86%
inactive: inhibition [2] 40% | inhibition [3] 2% | outcome [5] | outcome [6] | outcome [7] | outcome [8]

O=C(Nc1cccc(-c2ccc(-c3nc4ccccc4[nH]3)cc2)c1)c1ccncc1
active: growth inhibition [1] 58% | growth inhibition [4] 100%
inactive: inhibition [2] 30% | inhibition [3] -1% | outcome [5] | outcome [6] | outcome [7] | outcome [8]

NC(N)=NN=Cc1ccccc1OCc1ccccc1Cl
inactive: growth inhibition [1] 30% | inhibition [2] 14% | inhibition [3] 5% | outcome [5] | outcome [6] | outcome [7] | outcome [8]
active: growth inhibition [4] 101%

NCc1ccc(-c2ccc3c(N)nccc3c2)cc1
inactive: inhibition [2] 28% | inhibition [3] 0% | outcome [5] | outcome [6] | outcome [7] | outcome [8]
active: growth inhibition [1] 92% | growth inhibition [4] 100%

COc1ccc(NC(=O)C=Cc2ccc(Oc3ccccc3Cl)c([N+](=O)[O-])c2)cc1OCCN(C(C)C)C(C)C
inactive: inhibition [2] 31% | inhibition [3] 2% | outcome [5] | outcome [6] | outcome [7] | outcome [8]
active: growth inhibition [1] 97% | growth inhibition [4] 99%

COc1ccc(Cl)cc1NC(=O)CN(C)C(=O)c1cnn(-c2ccccc2)n1
active: growth inhibition [1] 99% | growth inhibition [4] 102%
inactive: inhibition [2] -6% | inhibition [3] -2% | outcome [5] | outcome [6] | outcome [7] | outcome [8]

COc1ccc(Nc2nc(NCc3ccco3)c3ccccc3n2)cc1
inactive: inhibition [2] 38% | inhibition [3] -4% | outcome [5] | outcome [6] | outcome [7] | outcome [8]
active: growth inhibition [1] 76% | growth inhibition [4] 99%

Cc1cc(NN=Cc2ccc(F)cc2)c2cc(C(F)(F)F)ccc2n1
active: growth inhibition [1] 99% | growth inhibition [4] 101%
inactive: inhibition [2] 2% | inhibition [3] -2% | outcome [5] | outcome [6] | outcome [7] | outcome [8]

CN(C)CC1CCCN1Cc1ccccc1-c1cnn(C)c(=O)c1Oc1cccc(C#N)c1 (configuration not stated)
active: growth inhibition [4] 92%
inactive: growth inhibition [1] 15% | inhibition [2] 26% | inhibition [3] 4% | outcome [5] | outcome [6] | outcome [7] | outcome [8]

COc1ccc(-c2nc(NC(=O)CS(=O)(=O)c3ccc(OC)cc3)sc2C)cc1
inactive: inhibition [2] 6% | inhibition [3] -2% | outcome [5] | outcome [6] | outcome [7] | outcome [8]
active: growth inhibition [1] 89% | growth inhibition [4] 95%

Cc1cnc(C(=O)Nc2cccc(-c3cccc(-c4nc5c(C)cccc5[nH]4)c3)c2)cn1
active: growth inhibition [4] 99%
inactive: growth inhibition [1] 45% | inhibition [2] 15% | inhibition [3] -1% | outcome [5] | outcome [6] | outcome [7] | outcome [8]

CN(C)C(CNC(=O)c1cc(-c2ccncc2)c(-c2ccc(NC(=O)Nc3cccc(Cl)c3)cc2)o1)c1ccccc1 (configuration not stated)
active: growth inhibition [1] 100% | growth inhibition [4] 101%
inactive: inhibition [2] 12% | inhibition [3] -1% | outcome [5] | outcome [6] | outcome [7] | outcome [8]

CCCc1ccc(C(=O)N2[C@@H](c3nccs3)[C@@H](C(N)=O)C[C@@]2(CC(C)C)C(=O)O)cc1
inactive: inhibition [2] 16% | inhibition [3] 1% | outcome [5] | outcome [6] | outcome [7] | outcome [8]
active: growth inhibition [1] 80% | growth inhibition [4] 94%

O=C(Nc1cc(F)cc(F)c1)N1CCOC(CCN2CCC(c3ccccc3)CC2)(c2ccc(Cl)c(Cl)c2)C1 (configuration not stated)
inactive: inhibition [2] 31% | inhibition [3] 0% | outcome [5] | outcome [6] | outcome [7] | outcome [8]
active: growth inhibition [1] 69% | growth inhibition [4] 91%

CCCCC(=O)Nc1ccc(Nc2nc(C)cc(N3CCCC3)n2)cc1
active: growth inhibition [1] 67% | growth inhibition [4] 101%
inactive: inhibition [2] 38% | inhibition [3] 4% | outcome [5] | outcome [6] | outcome [7] | outcome [8]

COc1ccc2c(NN=CC=Cc3ccccc3)cc(C)nc2c1
inactive: inhibition [2] 18% | inhibition [3] 2% | outcome [5] | outcome [6] | outcome [7] | outcome [8]
active: growth inhibition [1] 56% | growth inhibition [4] 99%

Clc1ccc(OC2CCC(Cn3ccnc3)(c3ccc(Cl)cc3Cl)CC2)c(Cl)c1 (configuration not stated)
inactive: inhibition [2] 4% | inhibition [3] -4% | outcome [5] | outcome [6] | outcome [7] | outcome [8]
active: growth inhibition [1] 86% | growth inhibition [4] 98%

CC(C)(C)C1CCc2onc(C(=O)Nc3cc(Cl)ccc3O)c2C1 (configuration not stated)
inactive: inhibition [2] 5% | inhibition [3] -2% | outcome [5] | outcome [6] | outcome [7] | outcome [8]
active: growth inhibition [1] 82% | growth inhibition [4] 98%

CCOC(=O)CCCc1cc(NC2CCN(C)CC2)nc(Nc2ccc(C)cc2)n1
active: growth inhibition [4] 90%
inactive: growth inhibition [1] 12% | inhibition [2] 35% | inhibition [3] -2% | outcome [5] | outcome [6] | outcome [7] | outcome [8]
